The text below walks through data of PubChem BioAssay (NCATS).

A short description of experiment [1]: Cell Viability - H-4-II-E (AID 543).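 Note: cells exposed to compound for 40 hours; % is set by controls: 0 for no effect and ±100 for the full control effect; nearly all actives have a fitted effect of over 35% in size.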 A digest of the protocol:
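Rat hepatoma H-4-II-E cells, 1500 per well, treated 40 h at 37 °C in complete medium. Cellular ATP read by CellTiter-Glo luminescence; AC50 from Hill fits of concentration-response.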

Experiment [2] is described as follows: Cell Viability - SH-SY5Y (AID 544).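 Note: cells exposed to compound for 40 hours; nearly all actives have a fitted effect of over 55% in size.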 Particulars: SH-SY5Y neuroblastoma cell viability; viability change, negative = cytotoxic: at 92.2 µM (top of the series). The method in brief: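 SH-SY5Y human neuroblastoma cells (1500/well) incubated 5 h, then compound-treated 40 h at 37 °C in complete medium. Viability read as intracellular ATP by CellTiter-Glo luminescence after 20 min; AC50 from Hill-equation fits of qHTS concentration-response.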

Experiment [3] in a line: Cellular Toxicity (caspase-3) Jurkat (AID 655).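 Note: cells exposed to compound for 16 h at 37 °C before reading.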 The following applies: Jurkat caspase-3 activation, luminescence; caspase-3 activation: at 92.2 µM (top of the series), DMSO = 0%, tamoxifen = 100%. A digest of the protocol: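 Luminescent caspase-3/7 readout (aminoluciferin substrate cleavage) in human T-cell leukemia Jurkat cells after 16 hr compound exposure. Concentration-response normalized to DMSO and 100 uM tamoxifen; AC50 by standard Hill equation.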

Experiment [4] in a line: Cell Viability - LYMP2-001 (AID 921).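 Note: 0% = DMSO only and full inhibition = tetraoctylammonium bromide control wells; nearly all actives have a fitted effect of over 70% in size.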 A digest of the protocol:
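CellTiter-Glo luminescence (intracellular ATP) after 24 hr compound exposure at 37 C, 2500 lymphoblastoid cells/well in complete medium. AC50 fitted with standard Hill equation; tetraoctylammonium bromide positive control.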

Experiment [5] in a line: MultiTox-Fluor Cytotoxicity Assay - LYMP1-003 - Live Cells (AID 962).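 Note: cells exposed to compound for 16 hours at 37 °C; 0% = DMSO only and full loss = 92 µM tetraoctylammonium bromide; cytotoxic hits lower the live-cell protease signal.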 The method in brief: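 LYMP1-003 lymphoblastoid cells, 2500/well in complete medium, treated 16 h at 37 C; live-cell protease cleavage of GF-AFC read by fluorescence (Ex/Em 405/510) after 60 min reagent; AC50 from Hill fits of concentration-response.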
The nature of experiment [6]: Cell Viability - LYMP2-004 (AID 966).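 Note: plate controls were DMSO only for no effect and tetraoctylammonium bromide control for full effect; nearly all actives have a fitted effect of over 65% in size.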 The method in brief: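 Lymphoblastoid LYMP2-004 cells, 2500 per well, were preincubated for 5 hr and then treated with compound for 24 h at 37 C in complete medium. Viability was read as cellular ATP by CellTiter-Glo luminescence, and AC50 values were taken from Hill fits to concentration-response data.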
Experiment [7] in a line: Cell Viability - LYMP2-015 (AID 971).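 Note: 0% = DMSO only and full effect = 92 µM tetraoctylammonium bromide; nearly all actives have a fitted effect of over 55% in size.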 The method in brief: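 LYMP2-015 human lymphoblastoid cells (2500/well) in complete medium, compound-treated 24 h at 37 C; viability read as cellular ATP by CellTiter-Glo luminescence after 30 min at room temperature. AC50 from Hill-equation fits of qHTS concentration-response data.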
Experiment [8] is described as follows: Cell Viability - LYMP2-019 (AID 973).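 Note: 0% = DMSO alone and full effect = 92 µM tetraoctylammonium bromide; nearly all actives have a fitted effect of over 55% in size.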 A digest of the protocol: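 Human lymphoblastoid LYMP2-019 cells (2500/well) preincubated 5 h at 37 C, then treated 24 h at 37 C in complete medium. Viability by CellTiter-Glo ATP luminescence after 30 min at room temperature; AC50 from Hill fits.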
Experiment [9] is described as follows: Cell Viability - LYMP2-021 (AID 974).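 Note: compound exposure lasts 24 hours at 37 °C; % is set by controls: 0 for no effect and ±100 for the full control effect; nearly all actives have a fitted effect of over 55% in size.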 The method in brief:
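Human lymphoblastoid LYMP2-021 cells, 2500/well in complete medium, treated 24 hours at 37 C. Intracellular ATP by CellTiter-Glo luminescence (30 min, RT); AC50 from Hill fits of concentration-response.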

Experiment [10] is described as follows: Cell Viability - LYMP2-025 (AID 976).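 Note: plate controls were DMSO only for no effect and tetraoctylammonium bromide control for full effect.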 A digest of the protocol: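 Human lymphoblastoid LYMP2-025 cells, 2500/well, exposed 24 h at 37 C in complete medium in 1536-well qHTS. Viability as cellular ATP by CellTiter-Glo luminescence; AC50 from Hill fits of concentration-response data.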
A short description of experiment [11]: Cell Viability - LYMP2-006 (AID 978). Note: % is set by controls: 0 for no effect and ±100 for the full control effect; nearly all actives have a fitted effect of over 60% in size. A digest of the protocol:
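qHTS, 1536-well; 2500 cells/well, 5 hr 37 C; cpd 24 hr 37 C; CellTiter-Glo 30 min RT; luminescence. Tetraoctylammonium bromide pos. ctrl. AC50 via Hill eqn.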

Experiment [12] in a line: Cell Viability - LYMP2-007 (AID 979).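 Note: cells exposed to compound for 24 h before reading; 0% = DMSO only and the negative end = 92 µM tetraoctylammonium bromide; nearly all actives have a fitted effect of over 60% in size.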 A digest of the protocol: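 Human lymphoblastoid LYMP2-007 cells (2500/well) preincubated 5 h at 37 C, then treated 24 h at 37 C in complete medium. Viability by CellTiter-Glo ATP luminescence after 30 min at room temperature; AC50 from Hill fits.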
The nature of experiment [13]: Cell Viability - LYMP2-014 (AID 983).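 Note: plate controls were DMSO only for no effect and 92 µM tetraoctylammonium bromide for full effect; nearly all actives have a fitted effect of over 50% in size.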 The method in brief: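 LYMP2-014 human lymphoblastoid cells, 2500/well, treated 24 h at 37 C in complete medium; viability by CellTiter-Glo ATP luminescence after 30 min at room temperature. AC50 from Hill fits of qHTS concentration-response; tetraoctylammonium bromide positive control.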
The nature of experiment [14]: Cell Viability - LYMP2-018 (AID 985).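 Note: plate controls were DMSO only for no effect and tetraoctylammonium bromide at 92 µM for full effect; nearly all actives have a fitted effect of over 50% in size.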 A digest of the protocol:
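Human lymphoblastoid LYMP2-018 cells, 2500/well, settled 5 hr at 37 C then exposed to compound 24 hr at 37 C; intracellular ATP measured by CellTiter-Glo luminescence. AC50 from Hill-equation concentration-response fits.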

Experiment [15] is described as follows: Cell Viability - LYMP2-020 (AID 986). The method in brief: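 Human lymphoblastoid LYMP2-020 cells (2500/well) preincubated 5 h at 37 C, then treated 24 h at 37 C. Viability measured as intracellular ATP by CellTiter-Glo luminescence after 30 min at room temperature; AC50 from Hill fits.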
Experiment [16] is described as follows: Cell Viability - LYMP2-022 (AID 987). A digest of the protocol:
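LYMP2-022 lymphoblastoid cells (2500/well, complete medium) were treated with compounds for 24 hours at 37 C; intracellular ATP was then read by CellTiter-Glo luminescence after 30 min at room temperature. AC50 values were derived from Hill-equation fits.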

The nature of experiment [17]: Cell Viability - LYMP2-026 (AID 989). Note: % is set by controls: 0 for no effect and ±100 for the full control effect; nearly all actives have a fitted effect of over 50% in size. The method in brief: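 Human lymphoblastoid LYMP2-026 cells, 2500/well, exposed to compound 24 h at 37 C in complete medium. Viability as intracellular ATP by CellTiter-Glo luminescence; AC50 from Hill fits of qHTS concentration-response.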
Experiment [18] can be described thus: Cell Viability - LYMP1-002 - Assay at 40 hr (AID 994).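 Note: 0% = DMSO only and full inhibition = 92 µM tetraoctylammonium bromide; nearly all actives have a fitted effect of over 60% in size.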 A digest of the protocol: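 LYMP1-002 human lymphoblastoid cells (2500/well, complete medium) were treated with compounds for 40 hr at 37 C. Intracellular ATP was measured by CellTiter-Glo luminescence, and AC50 values came from Hill-equation fits of concentration-response data; tetraoctylammonium bromide was the positive control.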

The nature of experiment [19]: qHTS assay for small molecule agonists of retinoid X receptor alpha signaling (AID 588544). Particulars: HEK293T RXRa-UAS-bla, beta-lactamase reporter, 18 h; 530 nm emission. A general note: Quantitative high-throughput screening tests each substance at several concentrations.
Experiment [20] in a line: qHTS assay for small molecule antagonists of the retinoid-related orphan receptor gamma (ROR-gamma) signaling pathway - cell viability counter screen (AID 720652; active = well fitted curve in the direction sought with a large enough effect in the repeat runs; an effect the other way counts as inactive or inconclusive;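 note: CHO reporter cells with doxycycline-induced ROR-gamma expression; compound exposure lasted 16 hr before ATP read; % is set by controls: 0 for no effect and ±100 for the full control effect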). A digest of the protocol:
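CHO cells carrying TET-inducible ROR and RORE-luciferase reporter, plated 5 hr, then dosed with compound plus doxycycline. After 16 hr at 37 C, viability read as intracellular ATP by CellTiter-Glo luminescence.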

Where “and” joins values, the source holds several entries; their conditions need not be identical. Identical values can stand only once. Results filed as inconclusive are left out. Calls of active or inactive are those of the source. Unless noted, calls come from the whole dose curve; as a rule, active = well fitted curve in the direction sought with a large enough effect; inconclusive = small, poorly fitted or top-dose-only effect, or another doubt; inactive = no such curve, though single readings can be large; an effect the other way counts as inactive or inconclusive.

In the case of `Nc1cc(Cl)cc(C(=O)O)c1Cl`, the Potency entry in experiment [1], in [2], in experiment [4], in experiment [6], in experiment [7] and in [8] was “inactive” each time. The Potency entry in [9], in [10], in [11], in experiment [12], in experiment [13] and in experiment [14] was “inactive” each time. For the same compound, the Potency entry in [15], in experiment [16], in experiment [17], in experiment [18] and in experiment [20] was “inactive” throughout. Also, the caspase-3 activation in experiment [3] was -0.545% (inactive). For the same compound, in [5], the compound was classed as inactive. Also, the max response in experiment [19] is -12.3% and -7.66%.

In the case of `O=[N+]([O-])c1ccccc1O`, the Potency result in experiment [1], in experiment [2], in experiment [4], in [6], in experiment [7] and in [8] was “inactive” each time. In addition, the Potency result in [9], in experiment [10], in experiment [11], in [12], in experiment [13] and in [14] was “inactive” each time. For the same compound, the Potency result in [15], in experiment [16], in experiment [17], in experiment [18] and in experiment [20] was “inactive” each time. Further, the caspase-3 activation in experiment [3] was 1.37% (inactive). For the same compound, the outcome in experiment [5] was inactive. For the same compound, in experiment [19], the max response was -4.21%.

Regarding `ClCCCCl`, the Potency result in experiment [1], in experiment [2], in experiment [4], in experiment [7], in experiment [8] and in experiment [9] was “inactive” in each case. For the same compound, the Potency result in experiment [10], in [11], in experiment [12], in experiment [13], in experiment [14] and in experiment [15] was “inactive” in each case. Also, the Potency entry in [16], in experiment [17], in [18] and in [20] was “inactive” in each case. For the same compound, the caspase-3 activation in experiment [3] is 2.19% (inactive). Moreover, the outcome in experiment [5] was inactive. Further, the max response in experiment [19] stood at 1.73%.

For `Cc1ccc(N)cc1Cl`, the Potency result in experiment [1], in experiment [2], in experiment [4], in experiment [6], in experiment [7] and in [8] was “inactive” each time. The Potency entry in experiment [9], in experiment [10], in experiment [11], in experiment [12], in experiment [13] and in [14] was “inactive” in each case. Also, the Potency result in experiment [15], in experiment [16], in experiment [17], in experiment [18] and in experiment [20] was “inactive” in each case. Moreover, the caspase-3 activation in experiment [3] is 1.16% (inactive). Further, the compound was classed as inactive in experiment [5]. In addition, the max response in [19] was -18.1%.

As for `C1CC2OC2CC1C1CO1` (stereo not drawn), the Potency result in experiment [1], in experiment [2], in experiment [4], in experiment [6], in experiment [7] and in experiment [8] was “inactive” in each case. Moreover, the Potency result in experiment [9], in experiment [10], in [11], in experiment [12], in [13] and in experiment [14] was “inactive” in each case. The Potency result in experiment [15], in [16], in experiment [17], in experiment [18] and in experiment [20] was “inactive” in each case. The caspase-3 activation in [3] was -1.28% (inactive). In addition, in experiment [5], the compound was classed as inactive. Also, the max response in [19] is -2.62%.

With `CC(C)C#N`, the Potency result in experiment [1], in experiment [2], in [4], in experiment [6], in experiment [7] and in [8] was “inactive” each time. Also, the Potency entry in experiment [9], in experiment [10], in experiment [11], in experiment [12], in experiment [13] and in [14] was “inactive” in each case. Besides, the Potency result in [15], in experiment [16], in [17], in experiment [18] and in experiment [20] was “inactive” in each case. In addition, in experiment [3], the caspase-3 activation is -1.09% (inactive). In addition, in [5], the compound was classed as inactive. In [19], the max response was -7.08%.

Regarding `Brc1cccc(-c2ccccc2)c1`, the Potency entry in experiment [1], in experiment [2], in [4], in [6], in [7] and in experiment [8] was “inactive” each time. The Potency result in [9], in experiment [10], in experiment [11], in [12], in experiment [13] and in [14] was “inactive” in each case. The Potency result in [15], in experiment [16], in [17], in experiment [18] and in [20] was “inactive” in each case. In experiment [3], the caspase-3 activation is 1.47% (inactive). Moreover, in [5], the outcome was inactive. In experiment [19], the max response was -12%.

On to `Cc1cccc(C)c1N`, for which the Potency entry in [1], in [2], in [4], in experiment [6], in [7] and in [8] was “inactive” in each case. In addition, the Potency result in experiment [9], in [10], in [11], in experiment [12], in experiment [13] and in experiment [14] was “inactive” each time. The Potency result in experiment [15], in [16], in [17] and in experiment [18] was “inactive” in each case. Also, in [3], the caspase-3 activation was -0.00153% (inactive). In addition, the outcome in experiment [5] was inactive. Also, in experiment [19], the max response was -2.21%.
